Drawing on PubChem BioAssay (Tox21), this text covers Potency and outcome for eight compounds.

Experiment [1] is described as follows: qHTS assay to identify aromatase inhibitors - cell viability counter screen (AID 743084).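 Note: cells stimulated with testosterone during compound exposure; nearly all actives have a fitted effect of over 55% in size.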 Background: In qHTS, concentration-response curves come from the screen itself.
Experiment [2] concerns the target Aryl hydrocarbon receptor (Homo sapiens) (UniProt P35869). The experiment in a line: qHTS assay to identify small molecule that activate the aryl hydrocarbon receptor (AhR) signaling pathway (AID 743085).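 For activation: HG2L7.5c1 human HepG2 liver cells with stably integrated DRE-driven firefly reporter; series mostly up to about 70 µM.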 Note: nearly all actives have a fitted effect of over 15% in size. Note: potency is the fitted concentration of half-maximal effect. In short, it runs like this:
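HepG2 cells (HG2L7.5c1) stably carrying a firefly luciferase reporter driven by 20 dioxin responsive elements were exposed to compound for 24 h at 37C after a 5 h settling period; luminescence rise (ONE-Glo) indicated activation.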

The nature of experiment [3]: qHTS assay to identify small molecule that activate the aryl hydrocarbon receptor (AhR) signaling pathway - cell viability counter screen (AID 743086).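 Note: HepG2 liver cells carrying the AhR DRE luciferase reporter; series mostly up to about 70 µM; nearly all actives have a fitted effect of over 45% in size.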 In short, it runs like this:
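HepG2-AhR-luc (HG2L7.5c1) cells, 4000/well, were preincubated 5 h at 37C, exposed to compound in qHTS format for 24 hr at 37C, then given CellTiter-Fluor for 30 min; viability was read as fluorescence in the reporter wells.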

Experiment [4] deals with Peroxisome proliferator-activated receptor gamma (Homo sapiens) (UniProt P37231). Briefly: qHTS assay to identify small molecule agonists of the peroxisome proliferator-activated receptor gamma (PPARg) signaling pathway (AID 743094; active = well fitted activation curve with a large enough effect in the signal ratio in the repeat runs, not every such curve was filed as active; the % refers to the signal ratio). In short, it runs like this: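 Cells from the PPARg UAS-bla HEK293H line are plated and incubated 5 h at 37C. Compounds in DMSO are pinned in and left 17 h at 37C. LiveBLAzer B/G substrate is then added for 1 h at room temperature before fluorescence is measured.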

For experiment [5] the target is unchanged. The experiment in a line: qHTS assay to identify small molecule antagonists of the peroxisome proliferator-activated receptor gamma (PPARg) signaling pathway (AID 743191; calls by dose curve; note: series mostly up to about 63 µM; nearly all actives have a fitted effect of over 30% in size). In outline:
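GeneBLAzer PPARg UAS-bla HEK293H cells carrying a UAS-driven beta-lactamase reporter were plated at 3000 cells/well, preincubated 5 h at 37C, then given compound for 17 h at 37C; LiveBLAzer B/G FRET substrate was read after 1 h at room temperature.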

Experiment [6] in a line: qHTS assay to identify small molecule antagonists of the peroxisome proliferator-activated receptor gamma (PPARg) signaling pathway - cell viability counter screen (AID 743194). Note: nearly all actives have a fitted effect of over 55% in size. In outline: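 PPARg-UAS-bla HEK293H cells were plated, rested 5 h at 37 C, then treated with compounds plus rosiglitazone (50 nM final) for 17 h at 37 C; viability was then read by CellTiter-Glo luminescence after 30 min at room temperature.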

The nature of experiment [7]: qHTS assay for small molecule agonists of the antioxidant response element (ARE) signaling pathway - cell viability counter screen (AID 743203; calls by dose curve; note: nearly all actives have a fitted effect of over 55% in size). In short, it runs like this:
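Cytotoxicity was tested in parallel with the ARE reporter screen. ARE-bla HepG2 cells were exposed to compounds for 16 hrs, and viability was taken from CellTiter-Glo luminescence.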

Experiment [8] is described as follows: qHTS assay for small molecule activators of the heat shock response signaling pathway - cell viability counter screen (AID 743209). Note: nearly all actives have a fitted effect of over 50% in size. In short, it runs like this: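 Cytotoxicity counter screen run in parallel with the HSE beta-lactamase reporter, using the same wells. HeLa HSE-bla cells received compound for 5 h at 37 C; ATP-based CellTiter-Glo luminescence was measured after 30 min at room temperature.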

The nature of experiment [9]: qHTS assay for small molecule activators of the heat shock response signaling pathway (AID 743210; active = well fitted activation curve with a large enough effect in the signal ratio in the repeat runs, with a control signal flat, not every such curve was filed as active; the % refers to the signal ratio;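 note: HeLa cells with beta-lactamase reporter driven by heat shock elements; series mostly up to about 63 µM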). In short, it runs like this:
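Activation of heat shock element-controlled beta-lactamase expression is measured in HeLa cells by LiveBLAzer FRET fluorescence, with compound exposure lasting 5 h at 37 C and substrate loading 2.5 h at room temperature.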

A short description of experiment [10]: qHTS assay to identify small molecule agonists of the peroxisome proliferator-activated receptor delta (PPARd) signaling pathway - cell viability counter screen (AID 743211). Note: nearly all actives have a fitted effect of over 55% in size. In outline: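 PPARd-bla HEK293H cells (UAS-beta-lactamase reporter) were treated with compounds for 17 h at 37 C. Viability was then read in the same wells by CellTiter-Glo luminescence after 30 min at room temperature.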

Experiment [11] deals with Peroxisome proliferator-activated receptor delta (Homo sapiens) (UniProt Q03181). Briefly: qHTS assay to identify small molecule agonists of the peroxisome proliferator-activated receptor delta (PPARd) signaling pathway (AID 743212; calls by dose curve). In short, it runs like this:
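Cells expressing a UAS-driven beta-lactamase reporter (PPARd-bla HEK293H) were given test compounds after a 5 h settle and kept at 37 C. Reporter activity was then measured as FRET fluorescence using LiveBLAzer B/G substrate.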

Experiment [12] in a line: qHTS assay to identify small molecule antagonists of the peroxisome proliferator-activated receptor delta (PPARd) signaling pathway - cell viability counter screen (AID 743213). Note: nearly all actives have a fitted effect of over 50% in size. In short, it runs like this: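 PPARd-bla HEK293H cells (3000/well) got compound plus 300 nM L165041 agonist for 17 h at 37 C. Viability in the same wells came from CellTiter-Glo luminescence after 30 min at room temperature.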

Experiment [13] in a line: qHTS assay to identify small molecule agonists of the farnesoid-X-receptor (FXR) signaling pathway - cell viability counter screen (AID 743218). Note: nearly all actives have a fitted effect of over 45% in size. In short, it runs like this: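 Cells were seeded, left 5 h at 37 C and 5% CO2, then dosed with compound in DMSO for 16 h. After the beta-lactamase FRET read, CellTiter-Glo was added and luminescence measured 30 min later.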
Experiment [14] in a line: qHTS assay to identify small molecule antagonists of the farnesoid-X-receptor (FXR) signaling pathway - cell viability counter screen (AID 743221; active = well fitted cell-killing curve with a large enough effect in the repeat runs, not every such curve was filed as active; note: nearly all actives have a fitted effect of over 50% in size). In outline: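 FXR-UAS-bla HEK 293T cells were treated with test compounds plus chenodeoxycholic acid (50 uM final) for 16 h at 37 C. Cell viability in the same wells was then read as CellTiter-Glo luminescence after 30 min at room temperature.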

Experiment [15] deals with Vitamin D3 receptor (Homo sapiens) (UniProt P11473). Briefly: qHTS assay to identify small molecule agonists of the vitamin D receptor (VDR) signaling pathway (AID 743222; calls by dose curve). In outline:
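Cells carrying a VDR-driven beta-lactamase reporter are seeded at 2,000 per well and rested 4 h. Compounds in DMSO are added for 16 h at 37C, and FRET substrate fluorescence is measured after 2 h at room temperature.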

Experiment [16] shares this target. The experiment in a line: qHTS assay to identify small molecule antagonists of the vitamin D receptor (VDR) signaling pathway (AID 743223; active = well fitted inhibition curve with a large enough effect in the signal ratio in the repeat runs, not every such curve was filed as active; the % refers to the signal ratio). In short, it runs like this:
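VDR-bla cells were plated, incubated 4 h at 37C, then given compound and 1alpha,25-dihydroxyvitamin D3 (3 nM final). After 16 h at 37C, LiveBLAzer B/G FRET substrate was added for 2 h at room temperature and fluorescence read.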

Experiment [17] can be described thus: qHTS assay for small molecule agonists of the antioxidant response element (ARE) signaling pathway (AID 743202; active = well fitted activation curve with a large enough effect in the signal ratio in the repeat runs, not every such curve was filed as active; the % refers to the signal ratio). In short, it runs like this: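 Steps: seed ARE-bla HepG2 cells (2,000/well); incubate 5 h at 37 C; add compounds by pin tool; incubate 16 h at 37 C; add FRET substrate; read fluorescence after 2 h at RT.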
Experiment [18] has as its target Bile acid receptor (Homo sapiens) (UniProt Q96RI1). The experiment in a line: qHTS assay to identify small molecule antagonists of the farnesoid-X-receptor (FXR) signaling pathway (AID 743217; active = well fitted inhibition curve with a large enough effect in the signal ratio in the repeat runs, not every such curve was filed as active; the % refers to the signal ratio). In outline: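 Cells carrying a UAS-driven beta-lactamase reporter (GeneBLAzer FXR-UAS-bla HEK 293T) were plated and rested 5 h at 37 °C. Compounds in DMSO were added alongside chenodeoxycholic acid agonist at 50 uM final and left 16 h at 37 °C before FRET substrate readout.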

Experiment [19] has the same target. The experiment in a line: qHTS assay to identify small molecule agonists of the farnesoid-X-receptor (FXR) signaling pathway (AID 743220; active = well fitted activation curve with a large enough effect in the signal ratio in the repeat runs, not every such curve was filed as active; the % refers to the signal ratio). In short, it runs like this:
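FXR-UAS-bla HEK 293T cells carrying a UAS-driven beta-lactamase reporter were plated for 5 h at 37C/5% CO2, then exposed to DMSO-dissolved Tox21 10K compounds for 16 h at 37C. A LiveBLAzer B/G FRET substrate was loaded for 2 h at room temperature before fluorescence reading.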

In experiment [20] the target is Peroxisome proliferator-activated receptor delta (Homo sapiens) (UniProt Q03181). The experiment in a line: qHTS assay to identify small molecule antagonists of the peroxisome proliferator-activated receptor delta (PPARd) signaling pathway (AID 743215; active = well fitted inhibition curve with a large enough effect in the signal ratio in the repeat runs, not every such curve was filed as active; the % refers to the signal ratio;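 note: cells stimulated with agonist L165041 at 300 nM final during compound exposure; series mostly up to about 62 µM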). In outline:
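Cells: HEK293H with a UAS-driven beta-lactamase reporter responsive to PPARd. Compounds were co-added with L165041 (300 nM, final) and incubated 17 h at 37 C before a 2 h room-temperature FRET substrate step and fluorescence reading.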

Values joined by “and” are separate entries in the source; they are usually repeats but may differ in a detail not shown here. Equal entries are not always repeated. Inconclusive results are not listed. Active and inactive are the calls of the source. Unless noted, calls come from the whole dose curve; as a rule, active = well fitted curve in the direction sought with a large enough effect in the repeat runs; inconclusive = weak or mixed curves; inactive = no such curve, though single readings can be large; an effect the other way counts as inactive or inconclusive.

Sequence of Peroxisome proliferator-activated receptor gamma (Homo sapiens) (P37231 whole entry, looked up): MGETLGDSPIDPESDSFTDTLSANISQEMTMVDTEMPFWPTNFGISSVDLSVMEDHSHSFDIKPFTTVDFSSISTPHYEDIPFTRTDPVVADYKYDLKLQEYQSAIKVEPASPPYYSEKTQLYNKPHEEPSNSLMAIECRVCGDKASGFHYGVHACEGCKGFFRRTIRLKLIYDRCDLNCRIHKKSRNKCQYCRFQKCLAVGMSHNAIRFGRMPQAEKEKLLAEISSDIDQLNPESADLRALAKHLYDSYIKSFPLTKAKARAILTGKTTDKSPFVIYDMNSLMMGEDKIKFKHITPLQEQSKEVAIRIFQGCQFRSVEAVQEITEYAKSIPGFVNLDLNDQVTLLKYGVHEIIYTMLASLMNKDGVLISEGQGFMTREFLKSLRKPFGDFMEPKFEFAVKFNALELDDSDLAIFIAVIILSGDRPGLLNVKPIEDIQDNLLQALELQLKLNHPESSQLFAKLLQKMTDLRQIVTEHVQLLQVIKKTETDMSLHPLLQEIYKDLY
Sequence of Vitamin D3 receptor (Homo sapiens) (P11473 whole entry, looked up): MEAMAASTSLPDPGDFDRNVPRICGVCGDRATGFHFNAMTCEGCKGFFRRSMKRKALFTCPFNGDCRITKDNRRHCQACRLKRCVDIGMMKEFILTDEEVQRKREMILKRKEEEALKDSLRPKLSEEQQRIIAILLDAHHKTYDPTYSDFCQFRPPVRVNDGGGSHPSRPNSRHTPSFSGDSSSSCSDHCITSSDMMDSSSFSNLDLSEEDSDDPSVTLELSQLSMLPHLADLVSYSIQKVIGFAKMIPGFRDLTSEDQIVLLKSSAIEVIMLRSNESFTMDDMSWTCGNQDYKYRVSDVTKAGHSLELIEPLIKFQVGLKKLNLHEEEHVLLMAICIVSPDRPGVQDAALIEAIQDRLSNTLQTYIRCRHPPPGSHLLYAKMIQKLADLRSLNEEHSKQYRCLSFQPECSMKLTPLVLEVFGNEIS
Sequence of Bile acid receptor (Homo sapiens) (Q96RI1 whole entry, looked up): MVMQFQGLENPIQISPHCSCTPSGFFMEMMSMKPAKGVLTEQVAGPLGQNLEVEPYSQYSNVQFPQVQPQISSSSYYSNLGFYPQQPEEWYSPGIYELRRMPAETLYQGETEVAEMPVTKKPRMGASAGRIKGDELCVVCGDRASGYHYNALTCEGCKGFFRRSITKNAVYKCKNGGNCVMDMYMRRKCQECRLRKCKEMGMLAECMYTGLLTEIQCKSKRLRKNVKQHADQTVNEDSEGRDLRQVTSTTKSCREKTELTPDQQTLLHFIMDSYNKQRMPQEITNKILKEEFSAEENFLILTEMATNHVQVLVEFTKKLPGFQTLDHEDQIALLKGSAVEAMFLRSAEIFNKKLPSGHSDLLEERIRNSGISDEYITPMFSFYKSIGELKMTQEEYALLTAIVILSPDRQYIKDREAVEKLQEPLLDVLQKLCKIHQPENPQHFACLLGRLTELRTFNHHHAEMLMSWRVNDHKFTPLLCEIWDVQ
Sequence of Peroxisome proliferator-activated receptor delta (Homo sapiens) (Q03181 whole entry, looked up): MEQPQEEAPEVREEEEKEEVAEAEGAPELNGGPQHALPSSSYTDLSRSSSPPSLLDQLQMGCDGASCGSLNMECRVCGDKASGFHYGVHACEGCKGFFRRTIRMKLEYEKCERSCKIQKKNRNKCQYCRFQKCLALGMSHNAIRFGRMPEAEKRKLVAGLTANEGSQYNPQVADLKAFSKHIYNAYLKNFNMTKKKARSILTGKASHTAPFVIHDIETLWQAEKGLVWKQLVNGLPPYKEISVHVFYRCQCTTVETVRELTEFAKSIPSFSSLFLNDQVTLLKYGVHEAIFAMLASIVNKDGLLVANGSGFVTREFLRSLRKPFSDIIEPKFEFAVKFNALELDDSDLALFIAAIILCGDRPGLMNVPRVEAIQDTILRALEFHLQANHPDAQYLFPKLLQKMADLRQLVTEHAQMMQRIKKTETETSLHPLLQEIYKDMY
Sequence of Aryl hydrocarbon receptor (Homo sapiens) (P35869 whole entry, looked up): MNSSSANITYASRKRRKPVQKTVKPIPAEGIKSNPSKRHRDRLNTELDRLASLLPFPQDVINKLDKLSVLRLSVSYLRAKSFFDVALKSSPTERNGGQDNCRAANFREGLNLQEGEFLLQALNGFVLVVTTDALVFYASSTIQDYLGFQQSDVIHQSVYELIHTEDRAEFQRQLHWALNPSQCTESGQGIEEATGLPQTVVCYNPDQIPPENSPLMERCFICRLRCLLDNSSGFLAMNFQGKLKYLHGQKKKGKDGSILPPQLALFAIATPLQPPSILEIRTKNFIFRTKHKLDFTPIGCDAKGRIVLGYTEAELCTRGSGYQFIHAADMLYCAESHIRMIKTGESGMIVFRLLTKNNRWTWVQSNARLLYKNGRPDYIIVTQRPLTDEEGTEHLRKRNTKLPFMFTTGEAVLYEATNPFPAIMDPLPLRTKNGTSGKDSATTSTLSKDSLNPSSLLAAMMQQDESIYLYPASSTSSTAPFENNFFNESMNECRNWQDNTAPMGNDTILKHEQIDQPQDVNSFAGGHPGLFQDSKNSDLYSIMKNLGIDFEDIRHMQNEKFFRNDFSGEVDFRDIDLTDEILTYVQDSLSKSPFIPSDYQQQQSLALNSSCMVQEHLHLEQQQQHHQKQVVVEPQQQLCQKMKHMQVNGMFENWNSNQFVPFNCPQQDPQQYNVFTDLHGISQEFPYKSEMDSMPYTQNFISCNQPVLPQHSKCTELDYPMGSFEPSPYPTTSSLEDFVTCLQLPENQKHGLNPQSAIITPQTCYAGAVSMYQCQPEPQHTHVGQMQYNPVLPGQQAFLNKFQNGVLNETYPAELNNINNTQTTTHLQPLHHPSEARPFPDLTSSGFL

For `CC(C)=CCO`, the Potency entry in [1], in experiment [2], in experiment [3], in [5], in experiment [6] and in experiment [7] was “inactive” throughout. Besides, the Potency entry in [8], in experiment [10], in experiment [12], in experiment [13] and in experiment [14] was “inactive” in each case. Moreover, the compound was classed as inactive in experiment [4], in experiment [9], in experiment [11], in experiment [15] and in [16].

In the case of `CCc1cccc2c3c([nH]c12)C(CC)(CC(=O)O)OCC3` (stereo unspecified), the Potency result in [1], in experiment [2], in experiment [3], in experiment [5], in experiment [6] and in experiment [17] was “inactive” throughout. Besides, the Potency entry in experiment [7], in [8], in experiment [10], in experiment [12], in experiment [18] and in [13] was “inactive” each time. Besides, in experiment [14], the Potency entry is “inactive”. Also, the compound was classed as inactive in experiment [4], in experiment [9], in experiment [19], in [15] and in experiment [16].

With `O=C1CCc2ccccc2O1`, the Potency result in [1], in experiment [2], in experiment [3], in experiment [5], in experiment [6] and in experiment [17] was “inactive” each time. For the same compound, the Potency result in experiment [7], in experiment [10], in experiment [12], in [13] and in experiment [14] was “inactive” in each case. The call in experiment [4], in [9], in experiment [11], in experiment [20], in experiment [15] and in experiment [16] was inactive.

Regarding `FC(F)(F)C(Cl)Br` (stereo unspecified), the Potency result in experiment [1], in experiment [2], in [3], in experiment [5], in [6] and in experiment [17] was “inactive” in each case. Also, the Potency entry in experiment [7], in experiment [10], in [12], in experiment [13] and in [14] was “inactive” each time. The call in experiment [4], in experiment [9], in experiment [11] and in [20] was inactive.

As to `C[C@]12C=CC(=O)C=C1CC[C@H]1[C@@H]3C[C@@H](O)[C@](O)(C(=O)CO)[C@@]3(C)C[C@H](O)[C@@]12F`, the Potency result in experiment [1], in experiment [2], in [3], in experiment [5], in experiment [6] and in experiment [17] was “inactive” each time. For the same compound, the Potency result in experiment [7], in experiment [10], in experiment [12], in experiment [13] and in experiment [14] was “inactive” each time. The outcome in experiment [4], in [9], in experiment [11], in [20], in experiment [15] and in experiment [16] was inactive.

As for `Brc1nc2ccccc2s1`, the Potency result in experiment [1], in experiment [3], in [5], in experiment [6], in [7] and in [8] was “inactive” throughout. In addition, the Potency entry in experiment [10], in experiment [12], in [18], in [13] and in [14] was “inactive” in each case. In experiment [2], the Potency was 30.5 µM (active) and 13.7 µM (active). In addition, the result in experiment [4], in experiment [9], in experiment [11], in [20], in experiment [19] and in experiment [15] was inactive.

In the case of `C=C[Si](OCCOC)(OCCOC)OCCOC`, the Potency result in experiment [1], in [2], in experiment [3], in experiment [5], in experiment [6] and in [17] was “inactive” throughout. Further, the Potency result in experiment [7], in [8], in [10], in experiment [12], in experiment [18] and in experiment [13] was “inactive” each time. The Potency entry in experiment [14] was “inactive”. Further, the compound was called inactive in [4], in experiment [9], in experiment [11], in experiment [20], in experiment [19] and in experiment [15]. The compound was classed as inactive in [16].

On to `C=CN1CCCC1=O`, for which the Potency entry in experiment [1], in [2], in experiment [3], in experiment [5], in experiment [6] and in experiment [17] was “inactive” in each case. In addition, the Potency result in experiment [7], in experiment [10], in experiment [12], in [13] and in [14] was “inactive” throughout. For the same compound, the compound was classed as inactive in experiment [4], in experiment [9], in experiment [11] and in experiment [20].
